Data published in PubChem BioAssay (NCI).
This is part of a sample that, as a whole, favours compounds with a hit. Of some 83,000 tested, about 20% had one in any assay.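 Single-dose data. Exposure time 48 hours. Values below 10 considered active.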 Values without a mark were called inactive. Active and inactive are the calls of the source.

Assays:
Test in all cases: NCI-60 one-dose screen, 48 h (100 = growth as untreated, 0 = no growth, -100 = all killed)
Details in all cases: 10 µM unless noted
HCT-15 colon = test system: HCT-15 colon
HT29 colon = test system: HT29 colon
SNB-75 CNS = test system: SNB-75 CNS
SNB-19 CNS = test system: SNB-19 CNS
U251 CNS = test system: U251 CNS
PC-3 prostate = test system: PC-3 prostate
SK-MEL-5 melanoma = test system: SK-MEL-5 melanoma
UACC-62 melanoma = test system: UACC-62 melanoma
LOX IMVI melanoma = test system: LOX IMVI melanoma
SK-MEL-28 melanoma = test system: SK-MEL-28 melanoma
SK-MEL-2 melanoma = test system: SK-MEL-2 melanoma
EKVX NSCLC = test system: EKVX NSCLC
SN12C renal = test system: SN12C renal
UO-31 renal = test system: UO-31 renal
TK-10 renal = test system: TK-10 renal
ACHN renal = test system: ACHN renal
CAKI-1 renal = test system: CAKI-1 renal
A498 renal = test system: A498 renal
CCRF-CEM leukemia = test system: CCRF-CEM leukemia
MOLT-4 leukemia = test system: MOLT-4 leukemia

| SMILES | growth (HCT-15 colon) | growth (HT29 colon) | growth (SNB-75 CNS) | growth (SNB-19 CNS) | growth (U251 CNS) | growth (PC-3 prostate) | growth (SK-MEL-5 melanoma) | growth (UACC-62 melanoma) | growth (LOX IMVI melanoma) | growth (SK-MEL-28 melanoma) | growth (SK-MEL-2 melanoma) | growth (EKVX NSCLC) | growth (SN12C renal) | growth (UO-31 renal) | growth (TK-10 renal) | growth (ACHN renal) | growth (CAKI-1 renal) | growth (A498 renal) | growth (CCRF-CEM leukemia) | growth (MOLT-4 leukemia) |
| --- | --- | --- | --- | --- | --- | --- | --- | --- | --- | --- | --- | --- | --- | --- | --- | --- | --- | --- | --- | --- |
| COc1cc(C2=NN(C(C)=O)C(c3cc(OC)c(OC)c(OC)c3)C2)ccc1O (configuration not stated) | 4.31% (active) | 8.21% (active) | 4.64% (active) | 34.9% | 7.85% (active) | 13.1% | 6.65% (active) | 15.3% | 34.7% | 68.2% | 37.9% | 34.8% | 34.2% | 31.8% | 47.5% | 30.5% | 46.4% | -14.4% (active) | -16.5% (active) | 0.196% (active) |
| COc1cc2c(c(OC)c1OC)-c1ccc(NNC(=S)N(Cc3cccc(C[N+](Cc4cccc(CNC56CC7CC(CC(C7)C5)C6)c4)(Cc4cccc(CNC56CC7CC(CC(C7)C5)C6)c4)Cc4cccc(CN(C(=S)NNc5ccc6c(cc5=O)[C@@H](NC(C)=O)CCc5cc(OC)c(OC)c(OC)c5-6)C56CC7CC(CC(C7)C5)C6)c4)c3)C34CC5CC(CC(C5)C3)C4)c(=O)cc1[C@@H](NC(C)=O)CC2 (some centres not stated) | 9.96% (active) | -5.79% (active) | 31.7% | 16% | 5.78% (active) | 12.2% | -94.2% (active) | 15.5% | -20.1% (active) | 33.3% | -20.3% (active) | 44.7% | 12.2% | 39.7% | 48.7% | 44.4% | 29% | -5.83% (active) | -6.54% (active) | -17% (active) |
| COc1ccc2c(c1)oc1c(C)c3c(c(C)c12)C(=O)N(N)C3=O | 41.9% | 6.15% (active) | -55.9% (active) | 46.2% | 13.6% | 54.1% | 4.46% (active) | 43.6% | 43.4% | 51% | 93% | 49.1% | 38.7% | -45.8% (active) | -4.02% (active) | -23.7% (active) | 34.2% | -7.39% (active) | 55.8% | 17.4% |
| O=C1CC(=O)OC(c2ccc([N+](=O)[O-])cc2)O1 | -48.8% (active) | -39.5% (active) | 9.16% (active) | 55.2% | 4.05% (active) | 37% | 18.4% | -72.2% (active) | -84.5% (active) | -17.3% (active) | -40.2% (active) | 47.8% | -37.6% (active) | -88.2% (active) | -15.5% (active) | -76.2% (active) | -45.7% (active) | 104% | 15.3% | – |
| CC(=O)[C@H]1CCC/C=C/[C@@H]2C[C@H](O)C[C@H]2[C@H](O)/C=C/C(=O)O1 | 11.9% | 4.12% (active) | 38.4% | 28.6% | 20.5% | 27.6% | -94% (active) | 12.3% | -63% (active) | -16.6% (active) | -14.3% (active) | 6.77% (active) | 9.7% (active) | 1.16% (active) | 30.8% | 5.56% (active) | -15.7% (active) | -42.8% (active) | 9.09% (active) | -41.3% (active) |
| C=C1C(=O)O[C@H]2[C@H]1CC/C(CNC(=O)c1cccc3ccccc13)=C\CC[C@@]1(C)O[C@@H]21 | 10.2% | 8.85% (active) | 82.6% | 66.4% | 59% | 53.7% | 60.1% | 31.4% | 24.3% | 41.2% | 70.7% | 65.9% | 25% | 37.9% | 34.8% | 11.6% | 40% | 81.8% | 1.76% (active) | 4.8% (active) |
| O=C(O)c1ccc2c(c1)C(=O)N(Cc1ccccc1)C2=O | 99.9% | 99.9% | 94.2% | 95.1% | 92.7% | 96.2% | 99.7% | 97.9% | 95.7% | 110% | 106% | 99.8% | 98.2% | 83% | 91.1% | 99.9% | 99.3% | 85.4% | 92.6% | 98.5% |
| CC(=O)Nc1ccc(-c2ccc3c(c2)NC(=O)/C3=C\c2ccc[nH]2)cc1 | 92.6% | 90.6% | 111% | 104% | 86.6% | 97.8% | 100% | 105% | 84.2% | 116% | 96% | 49.5% | 94.6% | 38.8% | 70.2% | 69.5% | 78.1% | – | 94.8% | – |
| Cn1c(N2NC(=O)C(N=Nc3ccc(S(N)(=O)=O)cc3)C2=O)nc(-c2ccco2)c(C#N)c1=O (configuration not stated) | 61.7% | 85.3% | 64.5% | 99.7% | 96.9% | 82.9% | 98% | 83.5% | 76.8% | 102% | 117% | 107% | 92.6% | 63.2% | 131% | 81.6% | 69.8% | 122% | – | 4.74% (active) |
| CCN(CC)c1ccc(/C=N/NC(=O)CSc2nc3ccccc3c(=O)n2Cc2ccc(S(N)(=O)=O)cc2)c(O)c1 | 47.5% | 32.1% | 38.8% | 41.8% | 24.4% | 48.8% | 5.72% (active) | 6.51% (active) | 1.32% (active) | 33.1% | 10.5% | 35.1% | 32.5% | 45.9% | 15.1% | 33.6% | 31% | – | 10.8% | – |
| COc1ccc(C(=O)/C=C/c2cc3ccccc3n3nnnc23)cc1 | 97.3% | 110% | 98.3% | 99.1% | 101% | 103% | 103% | 97.7% | 104% | 110% | 106% | 99.9% | 102% | 90.8% | 104% | 106% | 88.8% | – | 101% | – |
| C=C1C(=O)O[C@H]2[C@H]1CC/C(C(=O)NCCCCCNC(=O)/C1=C/CC[C@@]3(C)O[C@H]3[C@H]3OC(=O)C(=C)[C@@H]3CC1)=C\CC[C@@]1(C)O[C@@H]21 | 95.5% | 102% | 103% | 102% | 99.3% | 91.6% | 100% | 97.9% | 99.9% | 101% | 107% | 105% | 109% | 92.6% | 96.5% | 102% | 106% | – | 105% | – |
| COc1ccc(C(=O)c2cc(C)c(OC)c(C)c2)c(OC)c1NC(C)=O | 16.3% | 3.24% (active) | 56.2% | 22.9% | 21.4% | 20.9% | 20.6% | 31.6% | 32% | 49.5% | 26% | 56% | 34.8% | 40% | 51.9% | 24.9% | 42.4% | – | 20.8% | – |
| Oc1ccc(OCCOc2ccc(O)cc2)cc1 | 38.4% | 86.9% | 73.8% | 79.2% | 49.5% | 55.7% | 26.8% | 22.5% | 36.4% | 102% | 81.8% | 75.4% | 59.6% | 4.76% (active) | 87.9% | 6.65% (active) | 11.4% | 100% | 58.8% | 60.8% |
| COc1cc2c(=O)n(CCN(C)C)c3c4cc5c(cc4ccc3c2cc1OC)OCO5 | -13.3% (active) | 0.585% (active) | 17.8% | 6.11% (active) | -4.24% (active) | 7.26% (active) | -68.7% (active) | -85.6% (active) | -58.3% (active) | -33.9% (active) | -65.1% (active) | -1.09% (active) | -4.74% (active) | -77.6% (active) | -76.2% (active) | -92.6% (active) | -89.5% (active) | – | 2.56% (active) | 3.91% (active) |
